In PubChem BioAssay (EPA / NIEHS):
“And” between values parts separate entries of the source, which are not always exact repeats. Equal values may be shown once. Results filed as inconclusive are left out. The source made the active and inactive calls. The calls were made as follows, unless noted: active = hit-call score of the fitted dose curve at least 0.9, where 1 is the maximum; inconclusive = response in the unintended direction; inactive = score below 0.9.

Experiments:
[1] = biological target: Cellular tumor antigen p53 (Homo sapiens) (UniProt P04637); experiment: TOX21_p53_BLA_p2_ratio: Tox21 HCT-116 p53 Agonism Beta-lactamase Assay, Ratio, Phase 2 (AID 2283592)
Cellular tumor antigen p53 (Homo sapiens), sequence (P04637 whole entry, looked up): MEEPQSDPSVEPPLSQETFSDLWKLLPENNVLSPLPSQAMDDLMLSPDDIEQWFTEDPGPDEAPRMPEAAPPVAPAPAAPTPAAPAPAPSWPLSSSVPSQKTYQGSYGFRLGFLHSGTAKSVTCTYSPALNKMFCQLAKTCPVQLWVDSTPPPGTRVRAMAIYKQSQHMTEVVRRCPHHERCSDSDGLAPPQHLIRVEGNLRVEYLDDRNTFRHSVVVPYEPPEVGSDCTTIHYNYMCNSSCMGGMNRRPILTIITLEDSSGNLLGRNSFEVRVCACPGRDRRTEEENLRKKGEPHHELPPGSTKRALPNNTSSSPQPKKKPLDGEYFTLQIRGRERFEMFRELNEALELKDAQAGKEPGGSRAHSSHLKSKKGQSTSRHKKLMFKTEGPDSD
Procedure, shortened: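 DMSO-normalized, positive-direction endpoint derived from the 460 nm/530 nm FRET ratio in HCT116 p53 beta-lactamase reporter cells exposed 16 h at 37C and loaded with CCF4-AM for 2 h.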

[2] = TOX21_p53_BLA_p3_viability: Viability Assessment in the Tox21 HCT-116 p53 Agonism Beta-lactamase Assay, Phase 3 (AID 2283593);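 also: cells exposed to compound for 16 h before reading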
Procedure, shortened: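 HCT-116 cells (4000/well) rested 5 h at 37C, then got DMSO compounds by pin tool (217-fold dilution) for 16 h at 37C, 5% CO2. After the bla read, CellTiter-Glo was added and luminescence read at 30 min, room temperature.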

[3] = biological target: Cellular tumor antigen p53 (Homo sapiens) (UniProt P04637); experiment: TOX21_p53_BLA_p3_ratio: Tox21 HCT-116 p53 Agonism Beta-lactamase Assay, Ratio, Phase 3 (AID 2283596)
Procedure, shortened: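 Cells were seeded at 4000/well, rested 5 h at 37C, then dosed with DMSO compound solutions (217-fold dilution) for 16 h. CCF4-AM substrate was loaded for 2 h at room temperature, and the 460/530 nm emission ratio was fitted for gain of signal versus DMSO.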

[4] = TOX21_p53_BLA_p4_viability: Viability Assessment in the Tox21 HCT-116 p53 Agonism Beta-lactamase Assay, Phase 4 (AID 2283597);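 also: hits lower the luminescence signal meaning cytotoxicity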
Procedure, shortened: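 In this multiplexed secondary endpoint, HCT116 cells (4000 per well, compound at 5 h, 16 h treatment) received CellTiter-Glo after the beta-lactamase read. Luminescence after 30 min RT reflects ATP, and falling signal marks cytotoxicity.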

[5] = biological target: Cellular tumor antigen p53 (Homo sapiens) (UniProt P04637); experiment: TOX21_p53_BLA_p5_ratio: Tox21 HCT-116 p53 Agonism Beta-lactamase Assay, Ratio, Phase 5 (AID 2283599)
Procedure, shortened: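 HCT-116 cells carrying a p53-inducible beta-lactamase reporter were seeded at 4000 cells/well and dosed after 5 h with compound in DMSO (217-fold dilution). After 16 h at 37C, CCF4-AM substrate was added for 2 h, and the 460/530 nm emission ratio was scored as gain-of-signal versus DMSO.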

[6] = TOX21_p53_BLA_p5_viability: Viability Assessment in the Tox21 HCT-116 p53 Agonism Beta-lactamase Assay, Phase 5 (AID 2283600)
Procedure, shortened: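 Here cell health was gauged by ATP levels in wells holding 4000 cells, each treated 16 h with DMSO-delivered compounds at 217-fold dilution; reduced luminescence marked toxicity.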

[7] = biological target: Cellular tumor antigen p53 (Homo sapiens) (UniProt P04637); experiment: TOX21_p53_BLA_p4_ratio: Tox21 HCT-116 p53 Agonism Beta-lactamase Assay, Ratio, Phase 4 (AID 2283601)
Procedure, shortened: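 HCT116 cells carrying an inducible beta-lactamase reporter were plated at 4000 cells/well, rested 5 h, then exposed to compounds in DMSO (217-fold dilution) for 16 h at 37C. CCF4-AM substrate was loaded 2 h at room temperature; 460/530 nm emission ratio scored gain-of-signal versus DMSO.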

PGR (gene 5241) [8] = biological target: PGR (gene 5241) (UniProt P06401); experiment: TOX21_PR_BLA_Followup_Agonist_ratio: Tox21 HEK293 Progesterone Receptor (PR) Agonism Beta-lactamase Follow-Up Assay, Ratio (AID 2283933)
PGR (gene 5241), sequence (P06401 whole entry, looked up, the tested form may be a part): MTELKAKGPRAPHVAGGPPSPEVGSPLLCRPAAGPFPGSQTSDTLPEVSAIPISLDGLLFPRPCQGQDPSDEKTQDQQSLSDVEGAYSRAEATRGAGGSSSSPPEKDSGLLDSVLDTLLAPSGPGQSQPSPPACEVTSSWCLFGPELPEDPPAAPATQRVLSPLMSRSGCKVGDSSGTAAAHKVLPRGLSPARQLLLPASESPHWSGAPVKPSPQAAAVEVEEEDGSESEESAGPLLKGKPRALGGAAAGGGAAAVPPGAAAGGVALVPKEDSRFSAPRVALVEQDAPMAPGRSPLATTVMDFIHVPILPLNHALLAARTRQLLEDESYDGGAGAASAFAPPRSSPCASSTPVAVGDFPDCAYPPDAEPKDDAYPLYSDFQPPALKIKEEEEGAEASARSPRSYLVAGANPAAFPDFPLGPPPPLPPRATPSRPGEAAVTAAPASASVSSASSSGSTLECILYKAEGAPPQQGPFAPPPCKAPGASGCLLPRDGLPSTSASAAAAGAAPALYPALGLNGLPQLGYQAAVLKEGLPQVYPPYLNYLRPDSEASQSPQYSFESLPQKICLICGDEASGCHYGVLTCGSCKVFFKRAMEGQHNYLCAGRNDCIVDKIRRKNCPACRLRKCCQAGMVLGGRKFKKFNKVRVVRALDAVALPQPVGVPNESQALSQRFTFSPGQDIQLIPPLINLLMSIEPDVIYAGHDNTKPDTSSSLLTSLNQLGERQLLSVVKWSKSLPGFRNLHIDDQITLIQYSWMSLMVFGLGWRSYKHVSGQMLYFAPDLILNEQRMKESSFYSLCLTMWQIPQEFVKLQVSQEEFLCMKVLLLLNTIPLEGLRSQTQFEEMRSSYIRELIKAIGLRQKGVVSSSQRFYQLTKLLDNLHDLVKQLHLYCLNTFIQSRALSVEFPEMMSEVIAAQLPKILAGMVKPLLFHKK
Procedure, shortened: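 Read-out: ratio of cleaved (ch2) to uncleaved (ch1) beta-lactamase substrate fluorescence, gain-of-signal relative to DMSO baseline. Cells: PR-UAS-bla HEK293T, 2% charcoal-stripped FBS; compound exposure 16 hr, 37C; substrate 2 hr, RT.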

PGR (gene 5241) [9] = biological target: PGR (gene 5241) (UniProt P06401); experiment: TOX21_PR_BLA_Followup_Antagonist_ratio: Tox21 HEK293 Progesterone Receptor (PR) Antagonism Beta-lactamase Follow-Up Assay, Ratio (AID 2283934)
Procedure, shortened: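 Read-out: blue/green beta-lactamase FRET ratio (cleaved ch2 over uncleaved ch1), fitted relative to DMSO baseline. Cells: PR-UAS-bla HEK293T, GAL4-UAS reporter, stimulated with 1 nM R5020 final; 16 hr compound exposure, 37C.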

[10] = TOX21_PR_BLA_Followup_Agonist_viability: Viability Assessment in the Tox21 HEK293 Progesterone Receptor (PR) Agonism Beta-lactamase Follow-Up Assay (AID 2283935);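 also: signal loss means lower viability so actives are cytotoxic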
Procedure, shortened: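 Luminescent ATP quantitation (CellTiter-Glo, 30 min, room temperature) in the same wells as the beta-lactamase read, on PR-UAS-bla HEK293T cells exposed to compound for 16 hr at 37C in 2% charcoal-stripped serum.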

[11] = TOX21_PR_BLA_Followup_Antagonist_viability: Viability Assessment in the Tox21 HEK293 Progesterone Receptor (PR) Antagonism Beta-lactamase Follow-Up Assay (AID 2283936);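 also: cells exposed to compound with R5020 agonist for 16 h; hits lower the luminescence signal meaning cytotoxicity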
Procedure, shortened: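 PR-UAS-bla HEK293T cells in medium with 2% charcoal-stripped FBS were treated with compounds plus R5020 for 16 hr at 37C. After the beta-lactamase read, CellTiter-Glo was added to the same wells and luminescence read after 30 min at room temperature.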

PGR (gene 5241) [12] = biological target: PGR (gene 5241) (UniProt P06401); experiment: TOX21_PR_LUC_Followup_Agonist: Tox21 HEK293 Progesterone Receptor (PR) Agonism Luciferase Follow-Up Assay (AID 2283937; active = hit-call score of the fitted dose curve at least 0.9, where 1 is the maximum; inactive = score below 0.9)
Procedure, shortened: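 Luminescence read-out (ONE-Glo, 30 min at room temperature) of PR-driven luciferase in HEK293-PR-A-luc cells after 16 h compound exposure at 37C; gain of signal fitted relative to DMSO baseline.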

PGR (gene 5241) [13] = biological target: PGR (gene 5241) (UniProt P06401); experiment: TOX21_PR_LUC_Followup_Antagonist: Tox21 HEK293 Progesterone Receptor (PR) Antagonism Luciferase Follow-Up Assay (AID 2283938);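 also: curve fitted upward as signal gain over DMSO baseline despite antagonist label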
Procedure, shortened: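 Luciferase reporter in HEK293-PR-A-luc cells: 16 h compound treatment at 37C, ONE-Glo luminescence detection, DMSO as negative control and baseline.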

[14] = TOX21_PR_LUC_Followup_Antagonist_viability: Viability Assessment in the Tox21 HEK293 Progesterone Receptor (PR) Antagonism Luciferase Follow-Up Assay (AID 2283940)
Procedure, shortened: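 Read-out: CellTiter-Glo ATP luminescence, loss of signal taken as reduced viability. Cells: HEK293-PR-A-luc, 3,000/well, 5 h settling, then 16 h compound exposure at 37C, 0% CO2.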

[15] = TOX21_PR_LUC_Followup_Agonist_viability: Viability Assessment in the Tox21 HEK293 Progesterone Receptor (PR) Agonism Luciferase Follow-Up Assay (AID 2283941);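 also: loss of signal means cytotoxicity so actives lower viability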
Procedure, shortened: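 Cytotoxicity counter-screen: ATP content by CellTiter-Glo luminescence, loss of signal = reduced viability. HEK293-PR-A-luc, 3,000 cells/well, compound exposure 16 h, 37C.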

[16] = CCTE_Harrill_HTTr_Viability_MCF7: CCTE's 6-hour Cell Viability Assessment for the High-Throughput Transcriptomics (HTTr) Platform, in MCF-7 cells cultured in DMEM + 10% fetal bovine serum, Harrill Lab (AID 2284010; active = hit-call score of the fitted dose curve at least 0.9, where 1 is the maximum; inactive = score below 0.9)
Procedure, shortened: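 PI exclusion, high-content imaging; 8-pt dilution series, 6 h exposure; bidirectional fit vs DMSO (neg. ctrl/baseline); gain of signal = loss of membrane integrity.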

[17] = CCTE_Harrill_HTTr_Apoptosis_MCF7: CCTE's 6-hour Apoptosis Assessment for the High-Throughput Transcriptomics (HTTr) Platform, in MCF-7 cells cultured in DMEM + 10% fetal bovine serum, Harrill Lab (AID 2284011; active = hit-call score of the fitted dose curve at least 0.9, where 1 is the maximum; inactive = score below 0.9)
Procedure, shortened: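 Apoptosis in MCF-7 cells grown in DMEM with 10% fetal bovine serum was scored after a six hour exposure by high content imaging of caspase-3/7 activation (CellEvent Caspase 3/7 Green), with DMSO serving as negative control and baseline.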

[18] = CCTE_Harrill_HTTr_CellCount_MCF7: CCTE's Cell Proliferation Assessment for the High-Throughput Transcriptomics (HTTr) Platform, Harrill Lab (AID 2284012);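 also: count of Hoechst-stained nuclei per well by high-content imaging in MCF-7 cells; cells exposed to compound for six hours; intended direction is loss of nuclei count meaning fewer cells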
Procedure, shortened: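 Readout: Hoechst nuclear count by high-content imaging. MCF-7, 8-point dilution series, 6 h exposure. Bidirectional fit vs DMSO baseline.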

[19] = biological target: Thyroid hormone receptor alpha (Rattus norvegicus) + Thyroid hormone receptor beta (Rattus norvegicus) (UniProt P18113+P63059); experiment: TOX21_TR_LUC_GH3_Antagonist_Followup: Tox21 GH3 Thyroid Hormone Receptor Antagonism Luciferase Follow-Up Assay (AID 2283942)
Procedure, shortened: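 In a GH3 luciferase reporter line, test chemicals spanning 92 uM to 5nM final are co-incubated 24 h with 1.0 nM T3. Activity is expressed as relative luminescence units and analysed relative to DMSO.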

THRB (gene 7068) = THRB (gene 7068) (UniProt P10828); experiment: TOX21_TRB_BLA_Antagonist_Followup_ratio: Tox21 Thyroid Hormone Receptor beta Antagonism Beta-lactamase (BLA) Follow-Up Assay, Ratio (AID 2283958)
THRB (gene 7068), sequence (P10828 whole entry, looked up, the tested form may be a part): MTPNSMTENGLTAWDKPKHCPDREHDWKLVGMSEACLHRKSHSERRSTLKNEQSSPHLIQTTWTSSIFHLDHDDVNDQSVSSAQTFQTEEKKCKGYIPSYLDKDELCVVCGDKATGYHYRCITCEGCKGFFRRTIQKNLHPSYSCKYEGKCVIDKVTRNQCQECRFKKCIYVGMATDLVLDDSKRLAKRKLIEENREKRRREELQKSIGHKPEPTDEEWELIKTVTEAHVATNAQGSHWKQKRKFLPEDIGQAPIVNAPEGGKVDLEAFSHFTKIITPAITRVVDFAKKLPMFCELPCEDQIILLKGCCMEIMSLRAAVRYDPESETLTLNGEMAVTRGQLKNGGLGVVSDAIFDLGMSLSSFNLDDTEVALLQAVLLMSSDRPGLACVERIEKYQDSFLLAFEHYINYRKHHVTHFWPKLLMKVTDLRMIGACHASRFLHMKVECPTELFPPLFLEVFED
Procedure, shortened: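 Read-out: blue/green (460:530 nm) ratio of cleaved to uncleaved CCF4-AM after 2 h at room temperature, fitted against DMSO baseline. HEK293T UAS-bla cells carrying GAL4-human TRβ LBD were exposed 18 h, 37C/5% CO2.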

[20] = TOX21_TRB_BLA_Antagonist_Followup_viability: Viability Assessment in the Tox21 Thyroid Hormone Receptor beta Antagonism Beta-lactamase (BLA) Follow-Up Assay (AID 2283961)
Procedure, shortened: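 In the same wells as the reporter read, cell health was gauged by CellTiter-Glo ATP luminescence, with signal loss indicating reduced viability. Cells had been exposed to test compounds for 18 h.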

[21] = biological target: Retinoic acid receptor RXR-alpha (Homo sapiens) (UniProt P19793); experiment: TOX21_TR_RXR_BLA_Antagonist_Followup_ratio: Tox21 Thyroid Hormone Receptor beta Retinoid X Receptor alpha (RXRa) Antagonism Beta-lactamase (BLA) Follow-Up Assay, Ratio (AID 2283972)
Retinoic acid receptor RXR-alpha (Homo sapiens), sequence (P19793 whole entry, looked up): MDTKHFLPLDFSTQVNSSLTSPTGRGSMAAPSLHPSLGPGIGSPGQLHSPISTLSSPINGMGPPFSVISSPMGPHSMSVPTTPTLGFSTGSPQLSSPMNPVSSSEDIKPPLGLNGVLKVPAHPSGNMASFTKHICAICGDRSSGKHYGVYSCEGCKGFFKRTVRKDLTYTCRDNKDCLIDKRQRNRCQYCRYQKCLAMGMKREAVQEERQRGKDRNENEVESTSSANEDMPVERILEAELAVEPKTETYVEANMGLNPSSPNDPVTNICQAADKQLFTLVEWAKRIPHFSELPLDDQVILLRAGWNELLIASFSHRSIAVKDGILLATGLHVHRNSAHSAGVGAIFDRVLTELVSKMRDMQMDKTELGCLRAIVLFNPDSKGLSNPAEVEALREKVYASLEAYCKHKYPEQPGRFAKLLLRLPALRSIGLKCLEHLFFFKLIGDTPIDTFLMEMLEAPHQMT
Procedure, shortened: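 Compounds were tested in triplicate at 11 concentrations on RXRa-bla HEK293T cells for 16 h. Substrate cleavage ratio, normalized to DMSO, gave the endpoint.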

[22] = TOX21_TR_RXR_BLA_Antagonist_Followup_viability: Viability Assessment in the Tox21 Thyroid Hormone Receptor beta Retinoid X Receptor alpha (RXRa) Antagonism Beta-lactamase (BLA) Follow-Up Assay (AID 2283979)
Procedure, shortened: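 RXRa-UAS-bla HEK293T cells seeded 2,500/well in phenol red-free DMEM with 2% charcoal-stripped FBS, attached 5 h, then exposed to compounds at 11 concentrations in triplicate for 16 h at 37C/5% CO2. Viability read by CellTiter-Glo ATP luminescence; bidirectional fit versus DMSO.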

Measured: AC50

Oc1ccc(Cc2ccccc2)cc1
active: [1] 66.5 µM
inactive: [2] | [3] | [4] | [5] | [6] | [7]

COc1cccc(N(C)C(=S)Oc2ccc3c(c2)CCCC3)n1
inactive: [1] | [2] | [3] | [4] | [5] | [6] | [7]

Oc1ccc(N=Nc2ccccc2)cc1
inactive: [6] | PGR (gene 5241) [8] | [10] | [11] | PGR (gene 5241) [12] | PGR (gene 5241) [13] | [14] | [15]
active: [1] 87.4 µM | [2] 75 µM | [3] 87.5 µM | [4] 75.7 µM | [5] 74.7 µM | [7] 87.8 µM | PGR (gene 5241) [9] 27.5 µM

CCCCCCCCCCCCCCC[C@H](O)[C@@H](N)CO
inactive: [1] | [2] | [3] | [4] | [5] | [7]

CCN(CC)CCSC(=O)C(c1ccccc1)c1ccccc1
inactive: [1] | [2] | [3] | [4] | [5] | [6] | [7]

c1ccc([C@H]2CN3CCSC3=N2)cc1
inactive: [1] | [2] | [3] | [4] | [5] | [6] | [7] | [16] | [17] | [18]

CO[C@H](C(=O)[C@@H](O)[C@@H](C)O)C1Cc2cc3cc(O[C@H]4C[C@@H](O[C@H]5C[C@@H](O)[C@H](O)[C@@H](C)O5)[C@@H](O)[C@@H](C)O4)c(C)c(O)c3c(O)c2C(=O)[C@H]1O[C@H]1C[C@@H](O[C@H]2C[C@@H](O[C@H]3C[C@](C)(O)[C@H](O)[C@@H](C)O3)[C@H](O)[C@@H](C)O2)[C@H](O)[C@@H](C)O1 (some centres undefined)
inactive: [2] | [4] | [6] | [20]
active: [1] 23.8 nM and 43.4 nM | [3] 24.2 nM and 37.6 nM | [5] 36 nM and 39.5 nM | [7] 45.6 nM and 49.7 nM | [19] 0.745 µM | THRB (gene 7068) 4.01 µM | [21] 1.36 µM | [22] 1.35 µM

CC12CCC(CC1=O)C2(C)C (centres undefined)
inactive: [1] | [2] | [3] | [4] | [5] | [6] | [7]

CC1C(=O)CC2C3(C)CCC2(C(C)C(=O)O)C(=O)C13 (centres undefined)
inactive: [1] | [2] | [3] | [4] | [5] | [7]

COCC(O)CO (centres undefined)
inactive: [1] | [2] | [3] | [4] | [5] | [6] | [7]
